Source: PubChem BioAssay (several laboratories)
TROY signal inh: blocks TROY-dependent signaling in reporter cells | inhibition, % at 10 µM | actives 0.98% (n = 360,000) | AID 1347056 | Q293 LMP1-TROYcd NF-kB luciferase reporter, 4 h;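 active = compounds whose plate-normalised and pattern-corrected inhibition of the luciferase reporter signal at the single screening dose is 50% or more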
TWEAK-Fn14 inh: TWEAK-Fn14 signaling inhibition. TWEAK-stimulated Fn14 reporter cells, luciferase luminescence, 8 h. inhibition, % at 10 µM. actives 2% (n = 360,000); in the data active = inhibition above about 50%
Shn3 inh set2: inhibitors of Schnurri-3 3'UTR reporter in osteoblasts. AID 588674. inhibition, % at 12.5 µM. Clone20 osteoblast Shn3 3'UTR firefly luciferase, 24 h. actives 0.52% (n = 360,000);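 active = mean inhibition of at least 75% with every replicate also reaching 75%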;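 note: 0% = median of neutral control wells and 100% = pilot-screen positive control compound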
LMP1 NFkB inh: inhibitors of Epstein-Barr LMP1-induced NF-kappaB reporter; LMP1-induced NF-kappaB luciferase reporter cells, luminescence; inhibition, % at 12.5 µM; actives 0.69% (n = 350,000); in the data active = inhibition above about 41%;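 note: 0% = neutral control wells and 100% = reference inhibitor control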
MITF TRPM1 inh: MITF TRPM1 promoter inhibition in SK-MEL-5 cells; SK-MEL-5 TRPM1 promoter luciferase, 24 h; inhibition, % at 12.5 µM; actives 0.83% (n = 330,000); AID 488899;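 active = mean inhibition across replicates of 60% or more, whatever share of single replicates reaches that level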
Peg3 prom inh: inhibitors of Peg3 promoter; AID 588405; HeLa PEG-Prom luciferase reporter, luminescence, overnight; inhibition, % at 20 µM; actives 1.7% (n = 360,000);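 active = inhibition of at least 50% at 20 µM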
Numbers without * were called inactive; ? = inconclusive; / = no result shown. The list is not random: actives were taken first. Their share in the collection is about 4.1%.

SMILES | TROY signal inh | TWEAK-Fn14 inh | Shn3 inh set2 | LMP1 NFkB inh | MITF TRPM1 inh | Peg3 prom inh
O=C(Cc1ccccc1)O/N=C1\CCCc2ccccc21 | 1 | 0 | -1 | -4 | 11 | 10
CC(C)N1CCN(Cc2ccc(Sc3nncn3C)o2)CC1CCO (configuration not stated) | 1 | 11 | 18 | 3 | 16 | 4
Cc1ccc(-c2nc(=S)c3c(n2Cc2cccnc2)CC(C)(C)OC3)cc1 | 7 | 74* | -3 | 2 | -4 | 0
COc1ccc(CNC(=O)Cn2nc(C(F)(F)F)c3c2CCC3)cc1 | -4 | -16 | 3 | -11 | -5 | -175
Cc1cc([N+](=O)[O-])ccc1NC(=O)CSc1nccc(=O)[nH]1 | -9 | 7 | -4 | 2 | 4 | 5
CCOc1ccccc1NC(=O)CN1C(=O)C(=O)N(Cc2ccco2)C1=O | 9 | -5 | 5 | -7 | -1 | 10
O=C(Nc1ccc(Cl)c(C(F)(F)F)c1)c1ccncc1 | 7 | 13 | 11 | -15 | 0 | -25
CCOC(=O)C1CCCCN1Cc1cn[nH]c1-c1ccc(F)cc1F (configuration not stated) | -3 | 8 | 9 | -3 | 3 | 3
Fc1cccc2sc(Nc3nc4cc5c(cc4s3)OCCO5)nc12 | 72* | 73* | -37 | -48 | -9 | -125
CCOc1ccc(Nc2ncnc3ccc([N+](=O)[O-])cc23)cc1 | 51* | 77* | 9 | ? | -7 | 12
COc1cc(C(=O)NC(=S)N(C)Cc2ccccc2)cc(OC)c1OC | -20 | -4 | 14 | 2 | 11 | 12
N=c1n(CC(=O)c2ccc(Br)s2)c2ccccc2n1Cc1ccccc1 | 16 | -9 | 14 | -8 | 90* | 101*
CN1CCC(NCCC(c2ccc(F)cc2)c2ccc(Cl)cc2)CC1 (configuration not stated) | -54 | -51 | -15 | -63 | 80* | 94*
Oc1c(C=Nc2ccccc2Cl)[nH]c2ccccc12 | 52* | 26 | -35 | -40 | -11 | -193
CCCc1nnc(SCC(=O)Nc2ccccc2F)o1 | -15 | 6 | -12 | -6 | -2 | -41
COc1cccc(-n2c(SCC(=O)NCC3CCCO3)nc3c(c2=O)SCC3)c1 (configuration not stated) | -7 | 6 | -8 | -2 | -5 | 10
Cc1cc(=O)oc2cc(OCC(=O)NCCc3ccccc3)ccc12 | 5 | -9 | -2 | -4 | -21 | -7
CCN(CC(=O)NCc1ccc(Cl)cc1)C(=O)CN1C(=O)NC(C)(c2ccccc2)C1=O (configuration not stated) | -25 | -4 | 2 | -1 | 6 | 8
O=C(C1=NNCC1c1ccc(Cl)cc1)C1CO1 (configuration not stated) | -3 | 31 | -14 | -16 | 10 | 45
CN=c1sc(C(=O)Nc2ccccc2)c(C)n1C | -3 | -13 | -5 | 4 | 16 | -10
Cc1cccc2sc(NNC(=O)c3ccc(S(=O)(=O)N4CCCC(C)C4)cc3)nc12 (configuration not stated) | 46 | 63* | 23 | 8 | 42 | 68*
CCOc1ccccc1CN1CCNC(=O)C1CC(=O)NC1CCCCC1 (configuration not stated) | 11 | 4 | 8 | 7 | 4 | -4
CCn1c(=O)cc(SCC(=O)Nc2ccc(C)cn2)c2ccccc21 | 16 | 38 | -79 | -32 | -1 | 83*
CCOc1ccc2nc(NC(=O)c3cnccn3)sc2c1 | -69 | 19 | -18 | -3 | -53 | -208
CNC(=O)/C(C#N)=C/c1cccc(Oc2ccccc2)c1 | -80 | 53* | -17 | 1 | 3 | -45
SMILES | TROY signal inh | TWEAK-Fn14 inh | Shn3 inh set2 | LMP1 NFkB inh | MITF TRPM1 inh | Peg3 prom inh
Cc1ccc(C(=O)N/N=C\c2cccc(OC(=O)c3cccc(F)c3)c2)cn1 | -21 | 23 | -32 | -6 | -38 | -79
Cc1cc(C(=O)CSc2nnnn2C)c(C)n1-c1ccc2c(c1)OCCO2 | 52* | 22 | -14 | -34 | -71 | -214
CCOc1ccc(NC(=O)/C(C#N)=C/c2cn(CC(=O)O)c3ccccc23)cc1 | -3 | 92* | -5 | 16 | 9 | 3
CCOc1ccc(NC(=O)N(O)C2(C#N)CCCCC2)cc1 | -23 | -32 | 1 | 3 | -3 | 96*
Nc1c(-c2ccccc2)cnn1-c1ccc(C(=O)O)cc1 | -29 | 54* | -52 | -24 | -40 | -83
COC(=O)c1cc(F)c(-n2cncn2)c(F)c1 | 18 | 22 | 4 | 2 | 6 | 20
CCOC(=O)Cc1csc(NC(=O)CSc2ncnc3c2cnn3-c2ccc(OC)cc2)n1 | 33 | 61* | -19 | 10 | -11 | -59
Nc1cc2nc3ccccc3oc-2cc1=O | -23 | 14 | 28 | -13 | 88* | -37
COc1cc2ncnc(N[C@H](C)c3ccccc3)c2cc1OC | 4 | 10 | 90* | 3 | 22 | 12
O=C(N/N=C/c1cc(Br)cc(Cl)c1O)c1ccc2c(c1)OCO2 | 2 | 3 | 25 | 30 | 25 | 55*
COc1ccc(C(=O)NCCc2ccc(F)cc2)cc1OC | -24 | -3 | 0 | -13 | -13 | -49
CC(=O)Nc1ccc(-c2csc(N/N=C\c3ccncc3)n2)cc1 | -44 | -13 | -12 | / | / | -22
CCOC(=O)C(=CNc1cscc1S(=O)(=O)C(C)C)C(=O)OCC | -6 | -11 | 14 | 7 | 4 | 8
O=C(Cc1ccccc1Cl)c1ccccc1 | -18 | 0 | -6 | -6 | -15 | -8
Cc1ccc(S(=O)(=O)/N=C2\C=C(Nc3cccc(C(=O)O)c3)C(=O)c3ccccc32)c(C)c1 | 16 | 93* | 5 | -13 | 17 | -53
COc1cccc(OC)c1C(=O)NCCc1ccccc1 | -10 | 7 | -6 | -2 | 18 | 2
CCC(O)(c1ccc(OC)cc1)C(CN1CCOCC1)c1ccccc1 (configuration not stated) | -22 | 3 | 8 | 10 | 3 | 14
O/N=C/c1cc2ccccc2n1Cc1ccccc1F | 14 | -23 | 8 | -3 | 4 | 20
COc1ccc(/C=C/C(=O)c2ccc(O)cc2)cc1COc1ccc(F)cc1 | 4 | 55* | -11 | 0 | -5 | -25
COc1ccc(Cl)cc1C(=O)Nc1nc2ccccc2[nH]1 | 71* | 95* | 7 | 18 | 54 | -12
COc1cc(OC)c2cc(C(=O)N/N=C/c3cccc(OC)c3O)[nH]c2c1 | -11 | 41 | 96* | -3 | 54 | 57*
Cc1ccccc1CS(=O)(=O)c1nnc([C@H](Cc2ccccc2)NC(=O)OC(C)(C)C)o1 | 2 | 10 | 95* | 7 | 83* | 104*
